The text below walks through data of PubChem BioAssay (NCI).

Molecules are shown by their SMILES. This is part of a sample that, as a whole, favours compounds with a hit. Of some 83,000 tested, about 20% had one in any assay.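 Negative percent growth values reflect cell death: -40 means 40% of the cells present at the start died, and -100 means all died.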 The source made the active and inactive calls.

The experiment deals with SNB-19 CNS. As to the kind of experiment: NCI-60 one-dose screen, 48 h (100 = growth as untreated, 0 = no growth, -100 = all killed). Particulars: 10 µM unless noted. The method, then:
Growth inhibition of the SNB-19 human tumor cell line is measured as a screen for anti-cancer activity. Cells are grown in 96 well plates and exposed to the test compound for 48 hours. Compounds are tested at a single concentration, which is 10^-5 M for most compounds. The reported endpoint is percent growth (GI% or GIPRCNT), where numbers from 0 - 100% represent growth inhibition, and numbers from -100% - 0 represent cell death. For example, a value of 40 represents 60% growth inhibition. A value of 0 means no net growth occurred over the course of the experiment. A value of -40 indicates 40% of cells at the beginning of the experiment died by the end of the experiment. A value of -100 means all cells are dead at the end of the experiment.
NCI-60 Human Tumor Cell Lines Screen was performed using the standard one-dose NCI protocol, which is described in more detail at https://dtp.cancer.gov/discovery_development/nci-60/default.htm.
Compounds with GIPRCNT values below 10 were considered active. Activity score was based on GIPRCNT using the following formula: […]
Score is 0 for GIPRCNT values of 100 or above, 50 for GIPRCNT values of 0, and 100 for GIPRCNT values of -100.
For the compound `COc1cc(C2C(C#N)=C(N)OC3=C2C(=O)c2ccccc2C3=O)cc(OC)c1OC` (stereo not given), the growth is 34.2% (inactive). Next, `O=C(/C=C/c1ccccc1)c1ccc(Nc2nc(NCCO)nc(Nc3ccc(Cl)cc3)n2)cc1`: 79.6% (inactive). The same measure for `COc1ccc(-c2nsc3c2NC(=O)CC3c2cccc(OC)c2)cc1` (stereo not given): 70.3% (inactive); for `O=C1CCC(N2C(=O)c3cccc(NCCCCCCOc4ccc(Nc5nccc(Nc6ccccc6)n5)cc4)c3C2=O)C(=O)N1` (stereo not given): 86.3% (inactive); for `Cc1sc2ncn(CC(=O)Nc3ccc(S(N)(=O)=O)cc3)c(=O)c2c1C`: 98.5% (inactive). Take `O=C(Nc1ccc(C23CC4CC(CC(c5ccccc5)(C4)C2)C3)cc1)c1cccs1`: the growth was 91.9% (inactive). With `CN(C)c1ccc(/C=C/c2ccnc3c(O)cccc23)cc1`, the growth is 26.4% (inactive). The same measure for `COc1ccc(C2C3=C(COC3=O)N(CCO)c3cc4c(cc32)OCCO4)cc1` (stereo not given): 81.2% (inactive).

Take `Cn1nc(C(C)(C)C)cc1NC(=O)Cc1ccc(/C=C2\C(=O)Nc3ccccc32)cc1`: the growth was 63.9% (inactive). The same measure for `Cc1cc(Nc2ccc(OCc3ccccc3)cc2)nc2cc(O)ccc12`: 70.5% (inactive). As to `O=C(Nc1ccc(I)cc1F)c1cc(Cl)ccc1O`, the growth is 18.6% (inactive).

Turning to `Cc1ccc(F)cc1NC(=O)c1cc(Cl)ccc1Nc1ccccc1`, the growth is 59.4% (inactive). Turning to `O=C(Nc1ccccc1O)c1ccc(Oc2cccc(C(=O)Nc3ccccc3O)c2)cc1`, the growth is 21.7% (inactive). Next, `O=c1oc2ccc(I)cc2c(=O)n1-c1ccc(Cl)cc1F`: 20.8% (inactive); `CN1C(=O)N(C)C2C1NN=c1s/c(=C\c3ccc([N+](=O)[O-])cc3)c(=O)n12` (stereo not given): 54% (inactive). For `O=C(CN1C=NC2C(N3CCOCC3)=NC=NC21)c1ccc(Br)cc1` (stereo not given), the growth was 97.2% (inactive). The same measure for `COc1cc(NC(=O)CCSc2nc3ccccc3c(=O)n2Cc2ccccc2)cc(OC)c1OC`: 84.9% (inactive). Next, `O=Cc1cc2ccccc2nc1Nc1nccs1`: 71.6% (inactive); `COc1ccc(CCN2CCC(CN(C)Cc3cnn(-c4ccccc4)c3)CC2)cc1`: 29.4% (inactive); `C=C(C)CCC(C)N1CCC(N2CCC(C(=O)NCCc3ccccc3)CC2)CC1` (stereo not given): 102% (inactive). The same measure for `COC(=O)c1c2c(c(C)[n+]([O-])c1C)C(=O)C(NCc1ccc(Br)cc1)=CC2=O`: 19% (inactive); for `COc1ccc(CCN2C(=O)/C(=C/c3ccc(C4Oc5ccccc5C5CC(c6cccc(OC)c6)=NN54)cc3)SC2=S)cc1` (stereo not given): 99.1% (inactive); for `CCCC(=O)CC(C)=O.CCCC(=O)CC(C)=O.[Cu]`: 110% (inactive). Regarding `COC(=O)/C(CCC=C(C)C)=C1\[C@@H](OC(C)=O)C[C@@]2(C)[C@H]1C[C@@H](O)[C@H]1[C@@]3(C)CC[C@H](NCc4ccccc4)[C@@H](C)[C@@H]3CC[C@@]12C`, the growth is 81.9% (inactive). The same measure for `C1=CC2(C=C1)OC21CCC2(C=CC3(C2)OC3C2CCCCC2)CC1` (stereo not given): 104% (inactive). The same measure for `Cn1cc(-c2ccc3ncc(-c4ccc(CC(=O)Nc5cc(C(C)(C)C)no5)cc4)nc3c2)cn1`: 62.6% (inactive); for `Clc1ccc(Nc2nnc(-c3ccc4c(c3)OCO4)o2)cc1`: 99% (inactive); for `CCN1C(=O)N(CC)C2C1NN=c1s/c(=C3\C(=O)N(C(C)C)c4ccccc43)c(=O)n12` (stereo not given): 31.3% (inactive). Turning to `CCN(CC)CCNC(=O)C(Cl)=C1C(Cl)=C(Cl)C(Cl)=C1Cl`, the growth was 85.5% (inactive). The same measure for `COc1ccc(CN2CCCC(C(=O)c3ccc(C(F)(F)F)cc3)C2)c(O)c1` (stereo not given): 44.1% (inactive); for `CCCCNc1nc(NC(C)(C)C)nc(NC(C)(C)C)n1`: 63.7% (inactive); for `Cc1ccc2cccc(Oc3ccc(Nc4ncnc5onc(-c6ccccc6)c45)cc3)c2n1`: 92.3% (inactive). Next, `Cc1ccc(C2CC(c3ccc(Nc4nc(NCCO)nc(Nc5ccc(Cl)cc5)n4)cc3)=NN2c2cc(Cl)cc(Cl)c2)cc1` (stereo not given): 106% (inactive); `C=CCN1C(=O)/C(=c2\sc3n(c2=O)NC2C(N=3)N(CC)C(=O)N2CC)c2ccccc21` (stereo not given): 44.5% (inactive). Next, `S=C1CCCC(=S)N1`: 103% (inactive). Consider `O=c1oc2ccc(-c3ccc(F)cc3F)cc2c(=O)n1-c1ccc(Cl)c(C(F)(F)F)c1`, for which the growth was 33.9% (inactive). Next, `COc1c(B(O)O)cccc1-c1nc2ccc3[nH]ncc3c2c2c1C1CCC2C1` (stereo not given): 74% (inactive); `O=C(Nc1ccc(N2CCNCC2)cc1)c1[nH]ncc1Nc1cc(C2CC2)ncn1`: 65.4% (inactive). In the case of `O=c1oc2ccc(F)cc2c(=O)n1-c1ccc(I)cc1F`, the growth is 15.6% (inactive). The same measure for `CN1CCN(Cc2ccc(C(=O)Nc3cncc(C#Cc4cnc5cccnn45)c3)cc2C(F)(F)F)CC1`: 95% (inactive).
